# Test results: PubChem BioAssay AID1745853 (National Center for Advancing Translational Sciences (NCATS), 2022)
# Several values for one entry are separate records, joined by “and”; a condition that tells them apart may be missing. Equal values may be shown once. About 970 (3.9%) of roughly 25,000 compounds were called active. Another 8% or so got no clear call; they are omitted. No rule for the calls is given here. The full list was thinned out, with actives kept by preference.
# Tests used:
# Assay in all cases: Primary Screen for Target Class Profiling of Small Molecule Inhibitors of Methyltransferases
# [1] = molecular target: Catechol O-methyltransferase (Homo sapiens) (UniProt P21964); conditions: purified enzyme, MTase-Glo SAH luminescence; activity change, negative = inhibition: at 40 µM, stronger effect = lower value; outcome: 40 uM
# Sequence of Catechol O-methyltransferase (Homo sapiens) (P21964 whole entry, looked up): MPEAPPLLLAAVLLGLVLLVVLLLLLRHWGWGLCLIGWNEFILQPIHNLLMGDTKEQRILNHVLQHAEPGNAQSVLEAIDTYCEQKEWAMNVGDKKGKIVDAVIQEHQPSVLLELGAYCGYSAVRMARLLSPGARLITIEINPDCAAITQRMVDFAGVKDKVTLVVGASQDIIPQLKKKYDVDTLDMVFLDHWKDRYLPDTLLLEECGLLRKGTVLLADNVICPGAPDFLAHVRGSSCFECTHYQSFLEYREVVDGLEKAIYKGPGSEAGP
# From the text: (§1) PI: Matthew D. Hall Ph.D. and Quinlin M. Hanson Ph.D.
# (§2) National Center for Advancing Translational Sciences (NCATS)
# (§3) National Institute of Health (NIH), Rockville, MD
# (§4) Target class profiling (TCP) is a chemical biology approach amenable to investigating understudied biological targets. TCP is achieved by developing a generalizable assay platform and applying it to screen a curated set of compound libraries against representative members of a target class. Small molecule methyltransferases (SMMTase) are a subclass of methyltransferase that act on metabolites to modulate signaling pathways, metabolize xenobiotics, or balance the available methyl pool. We screened four curated libraries totaling 27,574 unique compounds against the SMMTases nicotinamide N-methyltransferase (NNMT), phenylethanolamine N-methyltransferase (PNMT), histamine N-methyltransferase (HNMT), glycine N-methyltransferase (GNMT), catechol O-methyltransferase (COMT), and guanidinoacetate N-methyltransferase (GAMT). The data generated by this TCP can be leveraged for informed tool molecule development. For example, in the associated publication we identified a chemotype of HNMT-selective inhibitors. Additionally, we identified a putative SMMTase-selective inhibitor with potential as a tool molecule for studying broader methyltransferase biology.
# (§5) High-through put screening assays were developed at the National Center for Advancing Translational Science (NCATS) for the enzymes NNMT, PNMT, HNMT, GNMT, COMT, and GAMT. Enzymatic activity was measured as a function of SAM cofactor conversion using the MTase Glo kit (Promega) for all enzymes. All assays were performed in 1536-well format with substrates and SAM concentrations at KM values. Enzyme concentration and assay timing were optimized for 10-20% SAM conversion. Initial screening of 27,574 compounds was done as single-point assays using the highest compound concentration (40 uM). […] These compounds were replated in 11-point dose response and assayed against NNMT, PNMT, HNMT, GNMT, COMT, GAMT, and a counter-assay. The IC50 and efficacy (maximal response) values were determined for each dose-response curve. These values are also accounted for in the area under the curve (AUC) values.
# (§6) PROTOCOL TABLE (as described by Inglese J, Shamu CE and Guy RK. 2007)
# (§7) SEQUENCE No. (e.g., 1, 2, 3, etc.); […] (e.g., Cells, Incubation, Reagent, etc.); VALUE; DESCRIPTION.
# (§8) 1; Reagent; 2 uL; SMMTase Enzyme (2x) in reaction buffer, columns 1- 48.
# (§9) 2; Reagent; 1 uL; SAM (4x) in reaction buffer, columns 1-48.
# (§10) 3; Controls; 23 nL; DMSO in column 4; sinefungin in DMSO (0 uM - 40 uM) in 7-point 1:2 dilution series (n = 2) in column 2.
# (§11) 4; Compounds; 23 nL; Columns 5-48.
# (§12) 5; Reagent; 1 uL; Substrate (4x) in reaction buffer, columns 2-48.
# (§13) 6; Time; 20-30 min; Incubation.
# (§14) 7; Reagent; 1 uL; MTase-Glo reagent (5X), columns 1-48.
# (§15) 8; Time; 30 min; Incubation.
# (§16) 9; Reagent; 5 uL; MTase-Glo Detection reagent, columns 1-48.
# (§17) 10; Time; 30 min; Incubation, luminescence evolution.
# (§18) 11; Detection; Luminescence; ViewLux uHTS Microplate Imager (PerkinElmer).
# (§19) NOTES (numbers refer to Sequence numbers above)
# (§20) 1, 2, 5. White Medium Binding Greiner 1536-well plates (Cat #789175-F, Greiner Bio-One, Monroe, NC); Reaction buffer: 50 mM Tris, pH 8.0, 3 mM MgCl2, 1 mM EDTA, 50 mM NaCl, 1 mM DTT, and 0.1 mg/mL BSA. Evaporation was prevented by covering assay plates with metal lids containing holes to allow gas diffusion.
# (§21) 1. Six SMMTase were profiled: HNMT, GNMT, PNMT, COMT, NNMT, GAMT
# (§22) 5. The corresponding substrate was used for each enzyme: HNMT - 5.3 uM Histamine; GNMT - >500 uM Glycine; PNMT - 16.2 uM Norephinephrine; COMT - 13.7 uM Norephinephrine; NNMT - 3.8 uM Nicotinamide; GAMT - 2.5 uM Guanidinoacetate.6, 8, 10. Room temperature
# (§23) 6. Final reaction conditions: 10 nM COMT, 5 uM SAM, 15 uM norepinephrine, 50 mM Tris, pH 8.0, 3 mM MgCl2, 1 mM EDTA, 50 mM NaCl, 1 mM DTT, and 0.1 mg/mL BSA; refer to tables 2 and S1 for specific timing.
# 8. […]
# [2] = molecular target: Glycine N-methyltransferase (Homo sapiens) (UniProt Q14749); conditions: purified enzyme, MTase-Glo SAH luminescence; measured here: GNMT inhibition; at 40 µM; stronger effect = lower value
# Sequence of Glycine N-methyltransferase (Homo sapiens) (Q14749 whole entry, looked up): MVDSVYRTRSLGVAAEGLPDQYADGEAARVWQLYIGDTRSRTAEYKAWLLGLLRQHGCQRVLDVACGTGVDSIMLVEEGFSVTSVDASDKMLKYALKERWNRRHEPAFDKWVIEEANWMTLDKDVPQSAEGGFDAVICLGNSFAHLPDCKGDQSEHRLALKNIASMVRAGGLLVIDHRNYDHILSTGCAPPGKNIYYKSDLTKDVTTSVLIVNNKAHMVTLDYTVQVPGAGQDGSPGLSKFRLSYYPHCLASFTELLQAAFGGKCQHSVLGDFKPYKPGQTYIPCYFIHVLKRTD
# From the text: as §1, §2, §3, §4, §5, §6, §7, §8, §9, §10, §11, §12, §13, §14, §15, §16, §17, §18, §19, §20, §21, §22, §23
# 8. […]
# [3] = molecular target: Guanidinoacetate N-methyltransferase (Homo sapiens) (UniProt Q14353); conditions: purified enzyme, MTase-Glo SAH luminescence; measured here: GAMT inhibition; at 40 µM; stronger effect = lower value
# From the text: as §1, §2, §3, §4, §5, §6, §7, §8, §9, §10, §11, §12, §13, §14, §15, §16, §17, §18, §19, §20, §21, §22, §23
# 8. […]
# [4] = molecular target: Histamine N-methyltransferase (Homo sapiens) (UniProt P50135); conditions: purified enzyme, MTase-Glo SAH luminescence; measured here: HNMT inhibition; at 40 µM; stronger effect = lower value
# Sequence of Histamine N-methyltransferase (Homo sapiens) (P50135 whole entry, looked up): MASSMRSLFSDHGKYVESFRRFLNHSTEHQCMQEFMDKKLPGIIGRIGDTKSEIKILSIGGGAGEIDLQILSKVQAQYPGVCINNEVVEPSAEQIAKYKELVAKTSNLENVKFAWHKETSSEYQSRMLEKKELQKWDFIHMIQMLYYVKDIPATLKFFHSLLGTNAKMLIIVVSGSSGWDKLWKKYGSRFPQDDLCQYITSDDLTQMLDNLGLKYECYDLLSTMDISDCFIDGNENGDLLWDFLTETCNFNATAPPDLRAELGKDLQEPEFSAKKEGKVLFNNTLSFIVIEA
# From the text: as §1, §2, §3, §4, §5, §6, §7, §8, §9, §10, §11, §12, §13, §14, §15, §16, §17, §18, §19, §20, §21, §22, §23
# 8. […]
# [5] = molecular target: Nicotinamide N-methyltransferase (Homo sapiens) (UniProt P40261); conditions: purified enzyme, MTase-Glo SAH luminescence; measured here: NNMT inhibition; at 40 µM; stronger effect = lower value
# Sequence of Nicotinamide N-methyltransferase (Homo sapiens) (P40261 whole entry, looked up): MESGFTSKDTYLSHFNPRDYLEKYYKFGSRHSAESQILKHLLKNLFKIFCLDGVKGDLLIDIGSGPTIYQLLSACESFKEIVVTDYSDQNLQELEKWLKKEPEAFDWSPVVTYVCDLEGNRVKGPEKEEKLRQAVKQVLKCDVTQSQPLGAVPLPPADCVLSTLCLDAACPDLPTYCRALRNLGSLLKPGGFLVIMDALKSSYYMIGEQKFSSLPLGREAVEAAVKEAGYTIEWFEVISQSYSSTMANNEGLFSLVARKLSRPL
# From the text: as §1, §2, §3, §4, §5, §6, §7, §8, §9, §10, §11, §12, §13, §14, §15, §16, §17, §18, §19, §20, §21, §22, §23
# 8. […]
# [6] = molecular target: Phenylethanolamine N-methyltransferase (Homo sapiens) (UniProt P11086); conditions: purified enzyme, MTase-Glo SAH luminescence; measured here: PNMT inhibition; at 40 µM; stronger effect = lower value
# Sequence of Phenylethanolamine N-methyltransferase (Homo sapiens) (P11086 whole entry, looked up): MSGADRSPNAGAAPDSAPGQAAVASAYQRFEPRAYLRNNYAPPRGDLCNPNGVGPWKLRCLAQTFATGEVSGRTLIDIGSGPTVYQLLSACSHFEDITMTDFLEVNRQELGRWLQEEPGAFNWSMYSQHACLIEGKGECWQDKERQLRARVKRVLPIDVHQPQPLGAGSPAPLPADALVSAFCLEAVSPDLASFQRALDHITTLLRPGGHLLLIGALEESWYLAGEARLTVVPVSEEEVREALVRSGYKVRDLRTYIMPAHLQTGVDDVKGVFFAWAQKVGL
# From the text: as §1, §2, §3, §4, §5, §6, §7, §8, §9, §10, §11, §12, §13, §14, §15, §16, §17, §18, §19, §20, §21, §22, §23
# 8. […]
# % is scaled to controls: 0 for no effect and ±100 for the full control effect.
SMILES,"activity change, negative = inhibition [1]","activity change, negative = inhibition [2]","activity change, negative = inhibition [3]","activity change, negative = inhibition [4]","activity change, negative = inhibition [5]","activity change, negative = inhibition [6]"
CCOCCCN1C(=O)c2cc3ccccc3n2CC1(C)C(=O)NCCC(C)C (stereo not drawn),4% (inactive),6.59%,4.89%,8.93%,10.6%,0.52%
O=C(CCc1nnc2ccc(NCCCN3CCCC3=O)nn12)NCc1ccccc1Cl,10.2% (inactive),1.96%,2.26%,10.9%,1.3%,9.12%
CCOC(=O)c1cc2n(n1)CC(C)(C(=O)NCc1ccc(F)cc1)N(Cc1ccccc1OC)C2=O (stereo not drawn),-3.88% (inactive),-3.75%,3.18%,0.898%,-7.43%,-5.73%
COc1ccccc1N1CCN(S(=O)(=O)c2cc3c(cc2C)n(C)c(=O)n3C)CC1,8.56% (inactive),5.66%,0%,4.91%,-2.8%,0.426%
CCOC(=O)c1cc2n(n1)CC(C)(C(=O)NC1CCCC1)N(c1ccc(C)cc1)C2=O (stereo not drawn),2.4% (inactive),-0.39%,4.54%,3.6%,-0.074%,2.88%
CC1(C=O)CC[C@]2(C(=O)O[C@@H]3O[C@H](CO)[C@@H](O)[C@H](O)[C@H]3O)CC[C@]3(C)C(=CCC4[C@@]5(C)C[C@H](O)[C@H](O[C@@H]6OC[C@@H](O)[C@H](O)[C@H]6O)[C@@](C)(CO)C5CC[C@]43C)C2C1 (stereo partly drawn),-12.2% (inactive),-0.721%,-3.55%,-5.71%,-15.1%,2.58%
CCC(C)C(=O)OC1C(C)C2(O)C(C=C(CO)CC3(O)C(=O)C(C)=CC32)C2C(C)(C)C12OC(=O)C(C)C (stereo not drawn),-2.75% (inactive),-4.22%,-5.2%,-3.1%,-15.7%,-0.901%
CCCS(=O)(=O)N1CCCC(OCc2noc(C3CCOCC3)n2)C1 (stereo not drawn),-3.2% (inactive),-4.75%,-6.9%,-3.01%,-9.35%,-7.82%
N#CSc1cc(SC#N)c(N)nc1N,-62.1% (active),-92.7%,-77.3%,-92.3%,-58.6%,-40.8%
COCCn1c(=O)c(C(=O)N2CCN(C(C)=O)CC2)nc2cccnc21,-9.78% (inactive),-6.01%,-10.4%,-3.36%,-14%,-5.78%
Cc1cc(Nc2cc(CN3CCOCC3)c3nc(C)c(Cc4ccc(Cl)cc4F)n3n2)n[nH]1,-59.4% (active) and -59.9% (active),-74.4% and -69.1%,-49%,-62.1% and -80.8%,-98.7% and -69.4%,-114% and -64.4%
Cc1ccc(C)c(Cn2nc3n(C)c(=O)c4ccc(C(=O)NC5CCCCC5)cc4n3c2=O)c1,4.71% (inactive),-4.89%,0.055%,2.18%,5.92%,6.36%
CCCn1c(=O)c2cc(Cl)ccc2n2c(SCC(=O)Nc3ccc(Cl)cc3)nnc12,-0.206% (inactive),-6.08%,4.35%,1.24%,-3.29%,1.76%
CN1C(=O)c2cc(C(=O)NCCc3cccs3)nn2CC1(C)C(=O)NCc1ccc(F)cc1 (stereo not drawn),1.71% (inactive),3.48%,0%,-2.18%,9.12%,3.02%
CCC[C@H]1CN(C(=O)c2ccc3c(c2)NC(=O)CN3)C[C@@H]1N,-3.16% (inactive),-3.38%,-8.81%,-2.88%,-6.82%,-2.87%
Cc1cnc(C2CCC2)n1C1CCN(C(=O)CCC2CCCC2)CC1,-0.614% (active),-2.95%,3.19%,-52.2%,-10.2%,12.5%
C[C@]12CCC[C@](C)(C(=O)O)C1[C@@H](O)[C@@H](O)C13CC(CCC12)C(CO)(O[C@@H]1O[C@H](CO)[C@@H](O)[C@H](O)[C@H]1O)C3 (stereo partly drawn),-23% (inactive),0%,1.76%,7.4%,-7.28%,3.45%
CCN(CC)CCCC(C)Nc1ccnc2cc(Cl)ccc12 (stereo not drawn),5.5% (active) and -5.08% (active),-0.101% and -1.02%,6.48% and -3.06%,-64.7% and -54.2%,-4.26% and -11.8%,6.95% and -8.55%
CCc1ccc(S(=O)(=O)c2nnn3c2nc(N2CCCCC2)c2ccccc23)cc1,3.62% (inactive),0.777%,0%,6.93%,-3.24%,-1.25%
COc1ccc(OC)c(CNC(=O)CCn2ccc3cc(S(=O)(=O)N4CCCCC4)ccc32)c1,-2.28% (inactive),-4.44%,0.679%,-7.33%,-15%,-3.87%
O=C(N[C@@H]1CN(c2ccncn2)C[C@H]1CO)C1CCCC1,-2.82% (inactive),-3.56%,-4.46%,-1.77%,-6.98%,-3.66%
CC1(C)CCC2(C(=O)OC3OC(COC4OC(CO)C(O)C(O)C4O)C(O)C(O)C3O)CCC3(C)C(=CCC4C5(C)CCC(O)C(C)(C(=O)O)C5CCC43C)C2C1O (stereo not drawn),-56.4% (active),0%,5.96%,11.8%,-7.28%,4.84%
CC(C)Cn1c(=O)c2ccccc2n2c(=O)n(Cc3ccccc3)nc12,2.82% (inactive),-1.72%,0%,6.83%,-9.64%,0.863%
